From PubChem BioAssay AID1671192 (National Center for Advancing Translational Sciences (NCATS), 2021)
Inconclusive results are not listed. The source made the active and inactive calls. The call rests on the fitted dose curve; in most records, active means well fitted curve in the direction sought with a large enough effect; inconclusive means small, poorly fitted or top-dose-only effect, or another doubt; inactive means no such curve, though single readings can be large or run the other way.

Target: Polyunsaturated fatty acid lipoxygenase ALOX15 (Homo sapiens) (UniProt P16050)
Assay: Counterscreen qHTS for inhibitors of human arachidonate 12S-lipoxygenase (ALOX12): ALOX15 Assay; further: 0% is about no effect
Conditions: purified ALOX15 enzyme activity; series mostly up to 110 µM; activity change, negative = inhibition: at the top concentration
Source text: Assay Provider: Theodore R. Holman Ph.D.
University of California, Santa Cruz, California
Human lipoxygenase 12hLO is a member of the closely related lipoxygenase family of enzymes which catalyze the site-specific oxidation of arachidonic acid to various hormone precursor molecules and as such is a candidate for drug development in a variety of disease areas, such as cancer and inflammation. Inhibition of 12hLO activity was screened by utilizing arachidonic acid as a substrate. The extent of hydroperoxide product formation was measured by a secondary chromogenic reaction in which xylenol orange (XO, Sigma-Aldrich, cat. number 39,818-7) reacts with the ferric ions produced from the reaction between the hydroperoxide and ferrous ions. The Fe (III)-XO complex is characterized with red-shifted absorbance at 560 nm. A purified preparation of human 12hLO was supplied by Dr. Holman laboratory, University of California, Santa Cruz.
An assay against arachidonate 15-lipoxygenase (ALOX15) was developed to assess selective inhibition against ALOX12. Desired compounds would show potent inhibition against ALOX12 and minimal to no inhibition against ALOX15.
SEQUENCE No. (e.g., 1, 2, 3, etc.); PARAMETER (e.g., Cells, Incubation, Reagent, etc.); VALUE; DESCRIPTION
1; Enzyme; 3 uL; 40 nM ALOX15 (15hLO-1) enzyme solution dispensed in 1536-well Greiner black, clear bottom plates.
2; Compound; 23 nL; compounds and controls were added.
3; Incubate; 15 min; room temperature.
4; Substrate; 1 uL; 50 uM arachidonic acid (final concentration).
5; Incubate; 30 min; room temperature.
6; Reagent; 4 uL; Fe-XO solution was added to each well.
8; Incubation; 30 min; room temperature
9; Detector; absorbance; Read 1 at 405 nm absorbance using ViewLux (PerkinElmer) CCD imager.
10; Detector; absorbance; Read 2 at 573 nm absorbance using ViewLux (PerkinElmer) CCD imager.
NOTES (numbers refer to sequence above)
1; 40 nM ALOX15 (final concentration) in buffer solution (25 mM Hepes, 0.01% Triton X-100, pH 7.5) was dispensed in columns 1, 2, 5 - 48. Column 1 is neutral (100% activity). Buffer only was dispensed in columns 3 and 4 as no enzyme negative controls. The plates were covered with metal lids with gas-exchange holes.
2; Compounds were pin transferred via a Kalypsys Pin Tool (Wako USA) in column 5 - 48. Control compound was transferred in column 2, titration of nordihydroguaiaretic acid (NDGA, Sigma-Aldrich, N5023) with top concentration of 10 mM in DMSO then 1:2 dilution in duplicate. Dilution factor of 23 nL into 4 uL final assay volume.
3; Covered assay plates were incubated for 15 min at room temperature.
4; Substrate was added to start the reaction; 50 uM arachidonic acid (Sigma-Aldrich, St. Louis, MO) was dispensed throughout the plate.
6; Chromogenic detection reagent solution (divalent iron/xylenol orange, Fe-XO) was added to each well: 200 uM xylenol orange, 300 uM ferrous ammonium sulfate prepared freshly in 50 mM sulfuric acid.
9, 10; Two absorbance readouts were obtained at 405 nm and at 573 nm using a ViewLux high-throughput CCD plate imager (PerkinElmer). The 573 to 405 (Read 2 / Read 1) absorbance ratio was used to compute reaction progress.

Polyunsaturated fatty acid lipoxygenase ALOX15 (Homo sapiens), sequence (P16050 whole entry, looked up): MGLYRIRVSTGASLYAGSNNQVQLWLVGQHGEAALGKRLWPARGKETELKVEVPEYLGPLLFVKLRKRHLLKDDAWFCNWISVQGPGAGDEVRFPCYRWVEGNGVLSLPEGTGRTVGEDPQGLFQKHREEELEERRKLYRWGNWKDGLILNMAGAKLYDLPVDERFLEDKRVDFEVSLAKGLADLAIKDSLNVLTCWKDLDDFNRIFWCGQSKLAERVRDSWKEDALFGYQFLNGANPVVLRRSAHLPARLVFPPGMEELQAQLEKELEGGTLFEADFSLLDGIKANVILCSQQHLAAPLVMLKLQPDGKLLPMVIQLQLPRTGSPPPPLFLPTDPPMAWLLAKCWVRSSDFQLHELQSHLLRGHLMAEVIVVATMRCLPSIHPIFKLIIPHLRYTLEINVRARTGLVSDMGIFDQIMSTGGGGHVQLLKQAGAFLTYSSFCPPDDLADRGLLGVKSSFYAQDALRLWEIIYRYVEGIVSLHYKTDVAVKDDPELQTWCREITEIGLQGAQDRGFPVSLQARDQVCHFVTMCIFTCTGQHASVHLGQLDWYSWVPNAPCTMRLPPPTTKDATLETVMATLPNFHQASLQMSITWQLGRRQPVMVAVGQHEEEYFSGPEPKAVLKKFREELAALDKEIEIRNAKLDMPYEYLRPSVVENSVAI

| SMILES | activity change, negative = inhibition |
| --- | --- |
| CNC1CCCc2ccccc21 (stereo not given) | -22.1% [at 233 µM] (inactive) |
| O=C(NC1CC1)c1cc(C2CC2)nc2onc(C3CCNCC3)c12 | -21.6% [at 146 µM] (inactive) |
| CN1CC(=O)N(C2CCNC2)Cc2c(NCCc3cccc(F)c3)ncnc21 (stereo not given) | -7.72% (inactive) |
| O=C(O)c1ccc(-c2cnccn2)cc1 | -14.5% [at 233 µM] (inactive) |
| O=Cc1ccc(-c2ccc(O)cc2)cc1 | -0.934% [at 233 µM] (inactive) |
| Cc1ccc2nc(C3CCN(Cc4cccs4)CC3)[nH]c(=O)c2c1 | -12.2% [at 146 µM] (inactive) |
| Cn1nc(C2CCCNC2)c2c(C(=O)NC3CC3)cc(C3CC3)nc21 (stereo not given) | -5.86% [at 146 µM] (inactive) |
| CC(C)CNC(=O)c1cc(C2CC2)nc2onc(C3CCCNC3)c12 (stereo not given) | -7.29% [at 146 µM] (inactive) |
| O=C(c1ccccc1)N1CCn2c(nn(-c3cccc(Cl)c3)c2=O)C1 | -14.8% [at 146 µM] (inactive) |
| COc1ccc(-n2nc3n(c2=O)CCN(C(=O)c2ccccn2)C3)cc1 | -10.8% [at 146 µM] (inactive) |
| CCc1ccc(CN2CCC3(Cc4ccccc4CNC3=O)C2)s1 (stereo not given) | -17.1% [at 146 µM] (inactive) |
| O=C1NCc2ccccc2CC12CCN(Cc1ccc(Cl)s1)C2 (stereo not given) | -19.6% (inactive) |
| COc1ccc(C(=O)N2CCc3nc(C4CC4)nc(-c4ccc(Cl)cc4)c3C2)cc1 | -10.3% (inactive) |
| CCOc1ccc(CN2CCC3(Cc4ccccc4CNC3=O)C2)cc1 (stereo not given) | -15.1% [at 146 µM] (inactive) |
| CCc1nc2c(c(-c3ccc(OC)cc3)n1)CCN(Cc1cccc3ccccc13)CC2 | -18.7% (inactive) |
| O=C(c1ccc(C(F)(F)F)cc1)N1CCC2(CC1)C(=NC1CCCCC1)NC(=O)N2c1cc(F)cc(F)c1 | -17% (inactive) |
| COc1ccc(CN2CCC3(C2)C(=O)Nc2ccccc23)cc1 (stereo not given) | -19.9% [at 146 µM] (inactive) |
| CN1CC(=O)N(C2CCCNC2)Cc2c(NCCc3ccccc3F)ncnc21 (stereo not given) | -11% (inactive) |
| O=C(N1CCCC1)N1CCN(c2ccc(Cl)nn2)C(=O)C1 | -13.1% [at 146 µM] (inactive) |
| COCCNc1nc2c([S+](=O)([O-])c3cc(OC)ccc3OC)nnn2c2ccccc12 | 4.89% (inactive) |

| SMILES | activity change, negative = inhibition |
| --- | --- |
| CC(CCc1ccccc1)Nc1ncnc2c1CN(C1CCNC1)C(=O)CN2C (stereo not given) | -15.6% (inactive) |
| CCCN1CCC2(CC1)Cc1ccccc1CN(C(=O)C(C)C)C2 | -2.08% [at 146 µM] (inactive) |
| O=[S+]([O-])(c1ccncc1)c1nnn2c1nc(NCc1ccc(F)cc1)c1ccccc12 | -0.991% (inactive) |
| O=c1[nH]c(C2CCCN(Cc3cccc(-c4cccs4)c3)C2)nc2ccc(F)cc12 (stereo not given) | -23% (inactive) |
| COc1ccc(OC2CN(Cc3ccc(F)cc3)C2)cc1 | 0.696% [at 146 µM] (inactive) |
| CCNc1ncnc2c1CN(C1CCNC1)C(=O)CN2C (stereo not given) | -18.4% [at 146 µM] (inactive) |
| COc1ccc(CN2CCCC3(Cc4ccccc4CNC3=O)C2)cc1 (stereo not given) | -6.45% [at 146 µM] (inactive) |
| CCOc1ccccc1CN1CCCCC12Cc1ccccc1CNC2=O (stereo not given) | -16% (inactive) |
| Cc1cc(C(=O)NC2CCCC2)c2c(C3CCNCC3)noc2n1 | -14.4% [at 146 µM] (inactive) |
| Cc1ccc(CN2CCC3(Cc4ccccc4CNC3=O)C2)cc1 (stereo not given) | -27.6% [at 146 µM] (inactive) |
| O=c1[nH]c(C2CCCN(Cc3ccc(-c4cc(F)cc(F)c4)cc3)C2)nc2ccc(F)cc12 (stereo not given) | -9.41% (inactive) |
| CC1CCCN(c2ncnc3c2CN(C2CCNCC2)C(=O)CN3C)C1 (stereo not given) | -19.1% (inactive) |
| COCCCNC(=O)c1cc(C2CC2)nc2c1c(C1CCCN1)nn2-c1ccccc1 (stereo not given) | 0.477% (inactive) |
| O=C(c1ccc2c(c1)OCO2)N1CCC2(CC1)C(=O)Nc1ccccc12 | 1.58% [at 146 µM] (inactive) |
| O=C1Nc2ccccc2C12CCN(Cc1ccccc1)C2 (stereo not given) | -8.29% [at 146 µM] (inactive) |
| CCc1nc2c(c(-c3ccc(OC)cc3)n1)CCN(Cc1ccc(C(F)(F)F)cc1)CC2 | -24.3% (inactive) |
| FC(F)(F)c1ccc(N2C3CCC2CN(Cc2cccc(-c4cccs4)c2)C3)cc1 | 0.0453% (inactive) |
| CNCc1ccccc1OC(F)(F)F | -10.2% [at 146 µM] (inactive) |
| COc1ccc(CC(=O)N2Cc3ccccc3CC3(CCCN(C)C3)C2)cc1 (stereo not given) | -24.5% (inactive) |
| COc1cccc(N2C(=O)NC(=NC3CCCCC3)C23CCCN([S+](=O)([O-])c2cccs2)C3)c1 (stereo not given) | -28.6% (inactive) |
